L929 necroptosis: blocks zVAD induced death of L929 cells. 220,000 tested, 0.38% active. AID 1377. viability rescue, % at 10 µM. L929 zVAD necroptosis rescue, ATP luminescence, 24 h; with zVAD 60 µM;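 active = activation, scaled between plate controls, above about 75%, limit read from the data; inactive = activation under that limit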;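 note: 0% = zVAD with DMSO and 100% = DMSO alone without zVAD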
HSV augment: HSV replication enhancement | AID 1956 | maximum fold increase | 220,000 tested, 0.005% active | HSV replication augmentation in cells, fold increase; in the data active = maximum fold increase above about 1.5; inconclusive = no clear call, values can overlap the other calls; tested in PC3 cells
TNF death inh: inhibitors of TNF-alpha induced necroptosis in Jurkat FADD-/- cells | AID 463075 | Jurkat FADD-/- TNF necroptosis rescue, ATP luminescence, 24 h; 0 = TNF only, 100 = no-TNF cells | activation (protection from cell death), % at 10 µM | 220,000 tested, 0.068% active;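 active = activation, meaning protection from cell death, of at least 50% relative to plate controls; inactive = activation below 50%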;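 note: necroptosis triggered by 40 ng/mL TNF-alpha added together with compound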
m-calpain inh: inhibitors of pig calpain II; purified calpain II, fluorogenic peptide substrate, 30 min; inhibition, % at 16 µM; 220,000 tested, 0.37% active; AID 1236;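 active = inhibition above about 50%, limit read from the data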
zVAD death conf: confirmed blocker of zVAD induced death in L929 cells | shares compounds with L929 necroptosis | L929 zVAD-induced necroptosis rescue, ATP luminescence, 24 h | activation (protection from necroptosis), % at 10 µM | 760 tested, 16% active | AID 463117;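 active = mean protection from necroptosis of at least 50% over duplicate tests; inactive = mean protection below 50%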;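 note: 0% = cells with zVAD alone and 100% = vehicle cells without zVAD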
An asterisk follows results filed as active; i = inactive; ? = inconclusive; . = not tested or not shown. Compounds with a hit are over-represented: about 0.77% of the library has one in this group of screens.

SMILES	L929 necroptosis	HSV augment	TNF death inh	m-calpain inh	zVAD death conf
Cc1ccc(C(=O)NC(=S)NCc2cccnc2)cc1C	66	i	0	-4	.
Cc1cccc(N=c2oc3cc(O)ccc3cc2C(N)=O)c1	83*	i	-4	i	20
COc1ccccc1/C=C/C(=O)NNC(=O)c1cccs1	0	i	1	-19	.
N#Cc1cccc(NC(=O)COc2ccc(-n3ccnc3)cc2)c1	77*	i	-2	-7	68*
Cc1nc(C(C)NC(=O)CCc2nnc(-c3ccsc3)o2)cs1 (stereo unspecified)	0	i	0	-8	.
Cc1nc(C(F)(F)F)c(C(=O)N/N=C(\N)c2ccccn2)s1	3	i	-2	-23	.
CC(=O)Nc1ccc(Sc2ncccc2C(=O)Nc2cc(Cl)cc(Cl)c2)cn1	89*	i	-6	-45	.
COc1cc(NC(=O)COc2ccc(-n3ccnc3)cc2)cc(OC)c1	73	i	-1	-17	.
CC1(C)SC(=Nc2ccccc2)N(S(=O)(=O)c2ccccc2)C1=O	1	i	0	25	.
O=c1nc2cccc3c2=c(/c1=C(\O)c1ccccc1)c1ccccc1c3=O	80*	i	3	29	0
Nc1cc(Cl)ccc1Oc1ccccc1	1	i	0	-6	.
CC1=C(C#N)c2nc(N)c(C#N)c(C)c2/C1=C\c1ccc(OCC(=O)O)c(Cl)c1	0	?	-5	-22	.
COc1ccc(C(=O)OCC(=O)NC(=O)NC(C)C)cc1OC	77*	i	0	23	1
O=[N+]([O-])c1ncn(Cc2c(Cl)cccc2Cl)n1	94*	i	96*	9	4
Cn1nc(-c2ccccc2)cc1NS(=O)(=O)c1ccc(C#N)cc1	1	i	-1	-6	.
COc1cc2c(cc1NC(=S)NC(=O)/C=C/c1ccc(OC)c(OC)c1)oc1ccccc12	0	i	0	29	.
CCC(=O)Nc1ccc(C(=O)NNC(=O)COc2cc(C)ccc2C)cc1	85*	i	1	16	45
Oc1ccc(-c2csc(Nc3ncccn3)n2)cc1	78*	i	16	-17	75*
O=C1c2cccc3cccc(c23)C(=O)N1CCN1CCN(C(=S)Nc2ccccc2)CC1	0	i	4	-7	.
COc1cc([N+](=O)[O-])ccc1NC(=O)COC(=O)c1ccc(NC(N)=O)cc1	78*	i	3	-26	39
COc1ccc(C(C(=O)NC2CCCCC2)N(C(=O)CCl)c2cccc(Cl)c2)cc1 (stereo unspecified)	1	i	-15	13	.
O=C(NCC1CCCO1)c1cccc(S(=O)(=O)NCc2ccccc2)c1 (stereo unspecified)	1	i	1	-18	.
Cc1cc(CN(C)Cc2cn(C)nc2-c2ccc(Oc3ccccc3)cc2)on1	0	i	-4	2	.
Cc1ccnc(NC(=O)Nc2cccc(F)c2)c1	92*	i	7	30	32
Cc1ccccc1OCC(=O)Nc1ccc(Cc2ccncc2)cc1	79*	i	3	15	13
SMILES	L929 necroptosis	HSV augment	TNF death inh	m-calpain inh	zVAD death conf
CC(=O)n1nc(-c2ccccc2)nc1NCc1cccs1	86*	i	2	-6	5
O=C1NN=C(c2ccc(Cl)cc2)CC1c1cccc(Br)c1 (stereo unspecified)	4	i	1	54*	.
Cc1ccc(C)c(C2=NNC(=NCc3ccccc3)SC2)c1	77*	i	95*	-20	25
CC(=O)Nc1ccc(-n2nnnc2SCC(=O)Nc2cccc(NC(=O)c3ccco3)c2)cc1	1	i	3	-24	.
CN(C)NC(=S)NC1CC2CCC1C2 (stereo unspecified)	0	i	0	-5	.
Cc1nc(NCCCn2ccnc2)c2ccccc2n1	0	i	1	17	.
CC(=O)Nc1ccc(-c2csc(Nc3ncccn3)n2)cc1	80*	i	4	-17	1
CCCCCCCc1c(O)nc(SCCN2CCOCC2)[nH]c1=O	11	i	0	-7	.
O=C(/C=C/c1ccc2ccccc2n1)N1CCN(S(=O)(=O)c2ccccc2F)CC1	84*	i	2	5	5
COC(=O)NNC(=O)COc1cc(C)ccc1C	0	i	1	18	.
Cc1nc(N2CCN(c3ccccc3)CC2)nc2c1C(=O)CC(c1ccccc1)C2 (stereo unspecified)	0	i	-4	11	.
CSc1ccccc1NC(=O)COc1ccccc1C	7	i	0	69*	.
COc1ccc(C(=O)OCC(=O)NC(=O)NC2CCCC2)c(O)c1	77*	i	1	25	10
O=[N+]([O-])c1ccc(/C=N/Nc2ncc(-c3ccccc3)cn2)cc1	79*	i	1	-200	2
O=C(O)CSc1nc2ccccc2s1	-1	i	1	25	.
CC(=O)Nc1ccc(Sc2ncccc2C(=O)Nc2ccc(OC(F)(F)F)cc2)cn1	80*	i	-11	-38	77*
CC(C)CCN(C(=S)NC(=O)C1CCCCC1)c1c(N)n(Cc2ccccc2)c(=O)[nH]c1=O	-1	i	0	64*	.
Clc1ccc(/C=N/Nc2ccccn2)cc1	81*	i	18	-2	45
COC(=O)c1ccccc1NC(=O)CSc1nnc(-c2cccnc2)n1N	1	i	-1	-15	.
CC(=O)Nc1ccc(O)c(-c2nc3ccccc3s2)c1	3	i	-1	i	.
Cc1onc(-c2c(Cl)cccc2Cl)c1C(=O)N=C(N)N1CC(C)OC(C)C1 (stereo unspecified)	-1	i	0	-14	.
CN(Cc1ccccc1)Cc1nc2scc(-c3ccccc3)c2c(=O)[nH]1	3	i	1	-5	.
COCC(=O)n1nc(-c2ccccc2)nc1NCc1ccccc1	86*	i	5	22	1
CCOC(=O)Nc1ccc2c(c1)ncn2C1CCCCC1	84*	i	1	7	17
O=C(Nc1cccc2oc(=O)ccc12)c1ccc([N+](=O)[O-])cc1[N+](=O)[O-]	2	i	0	64*	.
SMILES	L929 necroptosis	HSV augment	TNF death inh	m-calpain inh	zVAD death conf
CCN=c1scc(C)n1/N=C/c1ccc(O)c(O)c1O	0	i	-13	-62	.
Cc1ccc(-c2[nH]ncc2/C=N/n2c(COc3ccccc3C)nc3ccccc3c2=O)cc1	2	i	1	61*	.
Cc1[nH]c(=O)[nH]c(=O)c1S(=O)(=O)N(CC(C)C)CC(C)C	1	i	1	24	.
Cc1nnc(Sc2cc(NCCCO)c([N+](=O)[O-])c3nonc23)s1	25	i	-18	32	.
CC(=O)n1nc(-c2ccccc2)nc1NCc1ccc(N(C)C)cc1	4	i	1	19	.
O=[N+]([O-])c1ncn(Cc2ccccc2Cl)n1	88*	i	83*	-6	20
CC(C)(C)c1cc(NC(=O)Nc2ccc(Cl)cc2Cl)no1	54	i	3	-6	.
O=C(Nc1nccs1)c1cccc(N2C(=O)C3C4C=CC(C4)C3C2=O)c1 (stereo unspecified)	78*	i	11	17	17
CCOC(=O)c1ccc(NC(=O)Nc2ccn(C)n2)cc1	86*	i	1	-12	40

Screening results: PubChem, several laboratories
